Tests used:
Assay in all cases: DAPPL (digital affinity profiling via proximity ligation, sequencing); 10 mM Tris-HCl pH 7.5, 50 mM NaCl, 1 mM DTT, 4% glycerol, room temperature, 30 min; GST-TFs on glutathione beads, 16-mer random dsDNA library, 0.1% formaldehyde crosslink after washing; high values mean tight binding
[1] = molecular target: T1, FEV (Homo sapiens, UniProt Q99581 1-238); settings: protein: recombinant; tags: N-terminal GST; dsDNA, one strand shown
T1 sequence: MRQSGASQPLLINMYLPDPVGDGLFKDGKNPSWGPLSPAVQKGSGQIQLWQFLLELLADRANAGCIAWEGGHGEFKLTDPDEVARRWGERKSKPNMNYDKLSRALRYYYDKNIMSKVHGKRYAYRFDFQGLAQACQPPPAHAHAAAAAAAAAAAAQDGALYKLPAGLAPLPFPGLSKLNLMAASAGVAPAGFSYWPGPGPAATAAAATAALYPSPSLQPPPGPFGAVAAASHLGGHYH
Outline: (§1)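 Each value of binding signal is a hexamer's read frequency for a factor divided by the same hexamer's frequency in the tag-only sample. Barcoded, bead-captured GST fusions of human transcription factors made in yeast were pooled with that sample and incubated with 200 nmole of a random double-stranded 16-mer DNA library in Tris/NaCl/DTT/glycerol buffer at room temperature for 30 min. Washing, 0.1% formaldehyde crosslinking, proximity ligation, PCR and Illumina NextSeq500 sequencing followed.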

[2] = molecular target: ETV5 (Homo sapiens, UniProt P41161 1-510); settings: protein: recombinant; tags: N-terminal GST; dsDNA, one strand shown
Sequence of ETV5 (P41161 whole entry): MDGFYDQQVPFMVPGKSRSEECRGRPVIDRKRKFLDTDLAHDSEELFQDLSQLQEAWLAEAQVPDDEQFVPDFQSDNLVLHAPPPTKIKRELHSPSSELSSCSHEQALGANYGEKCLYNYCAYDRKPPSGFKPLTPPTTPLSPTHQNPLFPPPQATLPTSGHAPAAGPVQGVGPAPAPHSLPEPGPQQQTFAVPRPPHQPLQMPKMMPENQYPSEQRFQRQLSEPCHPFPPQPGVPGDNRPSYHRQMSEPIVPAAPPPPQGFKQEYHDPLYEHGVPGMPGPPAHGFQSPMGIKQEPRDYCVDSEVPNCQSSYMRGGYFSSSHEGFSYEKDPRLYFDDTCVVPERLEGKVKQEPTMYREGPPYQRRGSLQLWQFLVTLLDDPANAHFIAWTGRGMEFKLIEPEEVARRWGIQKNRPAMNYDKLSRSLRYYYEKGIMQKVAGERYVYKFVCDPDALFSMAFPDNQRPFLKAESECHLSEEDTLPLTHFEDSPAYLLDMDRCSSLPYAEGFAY
Outline: as §1

[3] = molecular target: HSF1 (Homo sapiens, UniProt Q00613 1-529); settings: protein: recombinant; tags: N-terminal GST; chain copies: 3; dsDNA, one strand shown
Sequence of HSF1 (Q00613 whole entry): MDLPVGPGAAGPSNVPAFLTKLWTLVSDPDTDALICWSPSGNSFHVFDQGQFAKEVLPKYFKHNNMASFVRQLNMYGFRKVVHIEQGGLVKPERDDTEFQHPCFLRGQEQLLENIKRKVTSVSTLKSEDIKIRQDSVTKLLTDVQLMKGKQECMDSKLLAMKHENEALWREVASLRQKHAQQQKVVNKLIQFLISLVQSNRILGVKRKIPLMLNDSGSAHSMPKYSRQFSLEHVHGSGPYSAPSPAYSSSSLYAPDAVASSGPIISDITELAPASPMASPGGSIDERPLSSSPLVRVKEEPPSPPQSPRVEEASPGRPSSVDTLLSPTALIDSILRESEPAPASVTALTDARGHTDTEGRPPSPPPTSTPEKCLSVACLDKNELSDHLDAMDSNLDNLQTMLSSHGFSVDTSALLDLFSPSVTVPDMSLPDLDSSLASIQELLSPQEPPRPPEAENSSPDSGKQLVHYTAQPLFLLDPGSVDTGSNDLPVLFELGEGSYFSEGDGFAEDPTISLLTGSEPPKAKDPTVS
Outline: as §1

[4] = molecular target: T2, SPIC (Homo sapiens, UniProt Q8N5J4 1-248); settings: protein: recombinant; tags: N-terminal GST; dsDNA, one strand shown
T2 sequence: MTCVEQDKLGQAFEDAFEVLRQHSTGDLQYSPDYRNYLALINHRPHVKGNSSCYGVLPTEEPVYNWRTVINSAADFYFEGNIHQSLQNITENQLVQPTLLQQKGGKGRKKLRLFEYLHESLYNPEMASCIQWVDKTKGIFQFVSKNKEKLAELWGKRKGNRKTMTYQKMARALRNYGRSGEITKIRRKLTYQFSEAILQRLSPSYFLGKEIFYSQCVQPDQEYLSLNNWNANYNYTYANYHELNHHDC
Outline: as §1

[5] = molecular target: ELF4 (Homo sapiens, UniProt Q99607 1-663); settings: protein: recombinant; tags: N-terminal GST; dsDNA, one strand shown
Sequence of ELF4 (Q99607 whole entry): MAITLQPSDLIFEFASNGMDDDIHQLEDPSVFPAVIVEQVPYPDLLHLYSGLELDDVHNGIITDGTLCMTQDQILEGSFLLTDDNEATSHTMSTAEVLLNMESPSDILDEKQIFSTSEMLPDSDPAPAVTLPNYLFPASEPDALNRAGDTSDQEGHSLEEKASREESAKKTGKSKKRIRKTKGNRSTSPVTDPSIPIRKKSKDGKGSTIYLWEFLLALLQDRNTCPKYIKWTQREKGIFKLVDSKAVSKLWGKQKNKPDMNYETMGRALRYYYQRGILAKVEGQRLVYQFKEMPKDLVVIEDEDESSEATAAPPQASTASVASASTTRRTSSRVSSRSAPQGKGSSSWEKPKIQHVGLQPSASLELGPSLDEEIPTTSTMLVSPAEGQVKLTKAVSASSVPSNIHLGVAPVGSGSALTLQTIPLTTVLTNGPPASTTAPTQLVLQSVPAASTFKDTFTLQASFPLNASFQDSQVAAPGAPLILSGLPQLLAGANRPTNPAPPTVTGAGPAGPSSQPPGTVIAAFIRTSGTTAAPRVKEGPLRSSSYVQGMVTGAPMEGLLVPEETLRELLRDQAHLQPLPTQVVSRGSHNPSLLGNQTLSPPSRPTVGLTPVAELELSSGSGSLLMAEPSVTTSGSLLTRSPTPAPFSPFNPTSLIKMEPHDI
Outline: as §1

[6] = molecular target: T3, ELK4 (Homo sapiens, UniProt P28324-2 1-405); settings: protein: recombinant; tags: N-terminal GST; dsDNA, one strand shown
T3 sequence: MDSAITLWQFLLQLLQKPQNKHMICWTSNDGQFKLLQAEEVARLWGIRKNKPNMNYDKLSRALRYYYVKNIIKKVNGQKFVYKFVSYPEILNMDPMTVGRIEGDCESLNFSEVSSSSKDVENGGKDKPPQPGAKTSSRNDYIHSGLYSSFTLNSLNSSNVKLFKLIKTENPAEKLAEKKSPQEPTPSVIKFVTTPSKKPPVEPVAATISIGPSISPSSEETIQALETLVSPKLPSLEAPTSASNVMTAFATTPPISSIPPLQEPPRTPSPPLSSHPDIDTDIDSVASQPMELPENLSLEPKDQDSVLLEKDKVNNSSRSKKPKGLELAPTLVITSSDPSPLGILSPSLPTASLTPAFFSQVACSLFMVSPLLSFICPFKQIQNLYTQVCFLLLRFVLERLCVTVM
Outline: as §1

[7] = molecular target: T4, ETV2 (Homo sapiens, UniProt O00321 1-342); settings: protein: recombinant; tags: N-terminal GST; dsDNA, one strand shown
T4 sequence: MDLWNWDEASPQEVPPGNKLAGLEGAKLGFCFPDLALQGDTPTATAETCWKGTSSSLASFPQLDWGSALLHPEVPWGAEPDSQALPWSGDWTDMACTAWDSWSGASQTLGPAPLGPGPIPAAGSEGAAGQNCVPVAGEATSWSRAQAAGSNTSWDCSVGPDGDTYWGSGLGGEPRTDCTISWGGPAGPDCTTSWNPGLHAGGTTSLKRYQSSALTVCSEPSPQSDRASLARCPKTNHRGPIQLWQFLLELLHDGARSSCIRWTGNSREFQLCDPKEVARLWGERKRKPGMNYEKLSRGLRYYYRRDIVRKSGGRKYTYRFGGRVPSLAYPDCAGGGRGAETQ
Outline: as §1

[8] = molecular target: T5, ELF3 (Homo sapiens, UniProt P78545 1-371); settings: protein: recombinant; tags: N-terminal GST; dsDNA, one strand shown
T5 sequence: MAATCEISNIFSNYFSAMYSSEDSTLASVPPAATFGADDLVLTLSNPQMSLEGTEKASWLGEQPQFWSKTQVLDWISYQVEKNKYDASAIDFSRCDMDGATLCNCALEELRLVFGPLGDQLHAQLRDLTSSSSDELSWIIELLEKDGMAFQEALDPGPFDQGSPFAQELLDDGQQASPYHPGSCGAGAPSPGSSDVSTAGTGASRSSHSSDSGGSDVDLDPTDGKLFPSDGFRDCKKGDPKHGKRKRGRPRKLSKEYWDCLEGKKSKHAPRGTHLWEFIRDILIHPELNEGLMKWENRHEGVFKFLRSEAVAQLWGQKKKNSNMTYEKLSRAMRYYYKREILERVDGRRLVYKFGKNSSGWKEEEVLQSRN
Outline: as §1

[9] = molecular target: CRX (Homo sapiens, UniProt O43186 1-299); settings: protein: recombinant; tags: N-terminal GST; dsDNA, one strand shown
Sequence of CRX (O43186 whole entry): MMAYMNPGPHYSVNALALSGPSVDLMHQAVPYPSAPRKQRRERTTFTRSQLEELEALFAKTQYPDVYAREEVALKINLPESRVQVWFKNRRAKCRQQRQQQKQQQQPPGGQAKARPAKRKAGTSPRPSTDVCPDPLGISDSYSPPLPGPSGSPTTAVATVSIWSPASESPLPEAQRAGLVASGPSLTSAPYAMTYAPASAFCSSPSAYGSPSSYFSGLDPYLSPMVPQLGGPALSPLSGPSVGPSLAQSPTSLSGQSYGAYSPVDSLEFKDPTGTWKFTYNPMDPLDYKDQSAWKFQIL
Outline: as §1

[10] = molecular target: ETV1 (Homo sapiens, UniProt P50549 1-477); settings: protein: recombinant; tags: N-terminal GST; dsDNA, one strand shown
Sequence of ETV1 (P50549 whole entry): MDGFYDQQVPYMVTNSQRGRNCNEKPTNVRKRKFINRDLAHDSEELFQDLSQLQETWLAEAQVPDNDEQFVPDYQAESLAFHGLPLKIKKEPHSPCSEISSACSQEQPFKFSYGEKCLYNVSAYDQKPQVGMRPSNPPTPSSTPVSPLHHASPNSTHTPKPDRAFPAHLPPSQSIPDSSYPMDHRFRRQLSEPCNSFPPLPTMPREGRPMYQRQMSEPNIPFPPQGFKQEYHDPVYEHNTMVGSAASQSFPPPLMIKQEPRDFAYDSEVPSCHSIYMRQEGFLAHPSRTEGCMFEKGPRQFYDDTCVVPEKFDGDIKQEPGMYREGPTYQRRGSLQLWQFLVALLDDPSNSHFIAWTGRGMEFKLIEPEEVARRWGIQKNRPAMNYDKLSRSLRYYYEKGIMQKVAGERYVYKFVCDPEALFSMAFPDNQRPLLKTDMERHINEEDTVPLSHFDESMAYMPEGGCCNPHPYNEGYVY
Outline: as §1

[11] = molecular target: T6, ERF (Homo sapiens, UniProt P50548 1-548); settings: protein: recombinant; tags: N-terminal GST; dsDNA, one strand shown
T6 sequence: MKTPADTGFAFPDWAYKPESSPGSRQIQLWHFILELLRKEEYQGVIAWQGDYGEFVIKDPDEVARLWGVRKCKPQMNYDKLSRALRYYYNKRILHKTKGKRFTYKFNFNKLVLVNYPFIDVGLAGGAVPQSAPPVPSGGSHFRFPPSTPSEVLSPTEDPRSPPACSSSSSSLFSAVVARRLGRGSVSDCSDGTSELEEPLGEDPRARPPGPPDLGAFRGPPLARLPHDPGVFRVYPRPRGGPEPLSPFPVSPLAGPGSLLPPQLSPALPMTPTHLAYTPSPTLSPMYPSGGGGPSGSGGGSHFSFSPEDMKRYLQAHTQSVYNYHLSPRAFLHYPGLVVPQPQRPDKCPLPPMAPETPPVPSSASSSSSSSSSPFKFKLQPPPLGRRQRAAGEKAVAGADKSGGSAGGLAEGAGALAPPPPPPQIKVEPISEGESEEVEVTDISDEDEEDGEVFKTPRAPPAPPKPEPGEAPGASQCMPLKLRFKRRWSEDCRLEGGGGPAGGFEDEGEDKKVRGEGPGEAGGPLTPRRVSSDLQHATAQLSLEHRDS
Outline: as §1

[12] = molecular target: T7, ETV3L (Homo sapiens, UniProt Q6ZN32 1-361); settings: protein: recombinant; tags: N-terminal GST; dsDNA, one strand shown
T7 sequence: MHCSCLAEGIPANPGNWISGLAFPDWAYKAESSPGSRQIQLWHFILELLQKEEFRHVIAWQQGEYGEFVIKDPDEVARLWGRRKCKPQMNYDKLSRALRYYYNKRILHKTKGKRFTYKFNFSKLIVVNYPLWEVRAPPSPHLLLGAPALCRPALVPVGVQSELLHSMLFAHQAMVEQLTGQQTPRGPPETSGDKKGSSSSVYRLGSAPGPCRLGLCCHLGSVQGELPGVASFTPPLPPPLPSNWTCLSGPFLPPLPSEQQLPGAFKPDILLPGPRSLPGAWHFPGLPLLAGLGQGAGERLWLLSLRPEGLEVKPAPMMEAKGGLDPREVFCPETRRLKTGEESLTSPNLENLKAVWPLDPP
Outline: as §1

[13] = molecular target: T8, ETS2 (Homo sapiens, UniProt P15036 1-469); settings: protein: recombinant; tags: N-terminal GST; dsDNA, one strand shown
T8 sequence: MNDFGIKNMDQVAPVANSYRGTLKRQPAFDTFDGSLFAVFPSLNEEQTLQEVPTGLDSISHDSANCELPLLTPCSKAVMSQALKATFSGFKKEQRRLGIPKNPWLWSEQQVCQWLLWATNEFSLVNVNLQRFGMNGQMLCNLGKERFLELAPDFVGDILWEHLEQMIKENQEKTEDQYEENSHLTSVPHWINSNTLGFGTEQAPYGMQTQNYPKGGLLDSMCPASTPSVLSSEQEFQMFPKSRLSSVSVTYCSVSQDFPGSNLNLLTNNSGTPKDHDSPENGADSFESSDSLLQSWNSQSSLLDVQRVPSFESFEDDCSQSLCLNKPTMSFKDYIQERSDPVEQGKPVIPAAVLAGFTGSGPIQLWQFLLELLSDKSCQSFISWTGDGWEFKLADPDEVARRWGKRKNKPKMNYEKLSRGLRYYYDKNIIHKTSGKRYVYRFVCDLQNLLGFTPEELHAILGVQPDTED
Outline: as §1

[14] = molecular target: T9, SPDEF (Homo sapiens, UniProt O95238 1-335); settings: protein: recombinant; tags: N-terminal GST; dsDNA, one strand shown
T9 sequence: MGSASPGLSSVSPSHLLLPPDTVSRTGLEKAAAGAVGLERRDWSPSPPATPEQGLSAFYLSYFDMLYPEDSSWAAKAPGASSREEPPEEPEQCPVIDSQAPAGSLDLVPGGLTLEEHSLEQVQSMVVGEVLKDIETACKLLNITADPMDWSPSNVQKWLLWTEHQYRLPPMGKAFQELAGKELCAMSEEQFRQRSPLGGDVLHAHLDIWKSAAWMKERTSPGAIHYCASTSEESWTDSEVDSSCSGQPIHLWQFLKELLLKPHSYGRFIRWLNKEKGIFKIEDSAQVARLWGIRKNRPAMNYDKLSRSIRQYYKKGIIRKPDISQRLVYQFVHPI
Outline: as §1

[15] = molecular target: T10, ETV7 (Homo sapiens, UniProt Q9Y603 1-341); settings: protein: recombinant; tags: N-terminal GST; dsDNA, one strand shown
T10 sequence: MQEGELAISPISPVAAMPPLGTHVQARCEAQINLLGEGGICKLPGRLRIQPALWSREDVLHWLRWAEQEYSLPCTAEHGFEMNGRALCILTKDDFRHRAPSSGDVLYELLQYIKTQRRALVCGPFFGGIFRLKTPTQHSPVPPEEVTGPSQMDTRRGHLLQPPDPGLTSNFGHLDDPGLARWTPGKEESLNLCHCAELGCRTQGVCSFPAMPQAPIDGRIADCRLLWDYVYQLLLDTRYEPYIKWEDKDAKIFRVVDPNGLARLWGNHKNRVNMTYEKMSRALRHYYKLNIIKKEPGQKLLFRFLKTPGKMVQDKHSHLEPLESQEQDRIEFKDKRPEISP
Outline: as §1

[16] = molecular target: T11, ELF5 (Homo sapiens, UniProt Q9UKW6-2 1-255); settings: protein: recombinant; tags: N-terminal GST; dsDNA, one strand shown
T11 sequence: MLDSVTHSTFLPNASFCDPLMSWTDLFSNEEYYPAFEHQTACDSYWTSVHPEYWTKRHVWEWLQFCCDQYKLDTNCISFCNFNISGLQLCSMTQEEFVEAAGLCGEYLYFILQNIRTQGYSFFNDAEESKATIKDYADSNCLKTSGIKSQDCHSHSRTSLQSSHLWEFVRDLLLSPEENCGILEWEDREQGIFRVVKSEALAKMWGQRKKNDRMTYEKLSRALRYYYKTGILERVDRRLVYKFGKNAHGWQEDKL
Outline: as §1

[17] = molecular target: T12, ETV3 (Homo sapiens, UniProt P41162-2 1-143); settings: protein: recombinant; tags: N-terminal GST; dsDNA, one strand shown
T12 sequence: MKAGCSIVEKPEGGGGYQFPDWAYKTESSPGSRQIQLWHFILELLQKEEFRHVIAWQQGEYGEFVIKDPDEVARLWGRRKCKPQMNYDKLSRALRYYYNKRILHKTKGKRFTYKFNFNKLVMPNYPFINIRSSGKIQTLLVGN
Outline: as §1

[18] = molecular target: ETV6 (Homo sapiens, UniProt P41212 1-452); settings: protein: recombinant; tags: N-terminal GST; dsDNA, one strand shown
Sequence of ETV6 (P41212 whole entry): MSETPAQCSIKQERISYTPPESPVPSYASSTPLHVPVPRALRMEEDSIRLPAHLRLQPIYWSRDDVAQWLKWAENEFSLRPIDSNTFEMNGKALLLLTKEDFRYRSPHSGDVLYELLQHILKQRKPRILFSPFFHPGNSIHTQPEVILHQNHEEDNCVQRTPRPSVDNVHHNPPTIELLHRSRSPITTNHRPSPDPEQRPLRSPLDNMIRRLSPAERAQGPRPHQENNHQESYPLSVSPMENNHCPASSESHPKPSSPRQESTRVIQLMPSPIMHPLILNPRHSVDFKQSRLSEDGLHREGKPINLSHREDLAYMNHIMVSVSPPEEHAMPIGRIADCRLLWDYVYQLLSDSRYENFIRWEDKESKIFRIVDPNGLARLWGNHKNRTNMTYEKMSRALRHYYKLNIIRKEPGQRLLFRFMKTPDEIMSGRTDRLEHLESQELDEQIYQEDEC
Outline: as §1

CTTGTG
binding signal [1]: 1.39 fold enrichment (6-mer frequency, TF over GST control)
binding signal [2]: 1.51 fold enrichment (6-mer frequency, TF over GST control)
binding signal [3]: 1.25 fold enrichment (6-mer frequency, TF over GST control)
binding signal [4]: 1.45 fold enrichment (6-mer frequency, TF over GST control)
binding signal [5]: 1.59 fold enrichment (6-mer frequency, TF over GST control)
binding signal [6]: 1.26 fold enrichment (6-mer frequency, TF over GST control)
binding signal [7]: 1.44 fold enrichment (6-mer frequency, TF over GST control)
binding signal [8]: 1.5 fold enrichment (6-mer frequency, TF over GST control)
binding signal [9]: 1.25 fold enrichment (6-mer frequency, TF over GST control)
binding signal [10]: 1.44 fold enrichment (6-mer frequency, TF over GST control)
binding signal [11]: 1.59 fold enrichment (6-mer frequency, TF over GST control)
binding signal [12]: 1.4 fold enrichment (6-mer frequency, TF over GST control)
binding signal [13]: 1.5 fold enrichment (6-mer frequency, TF over GST control)
binding signal [14]: 1.41 fold enrichment (6-mer frequency, TF over GST control)
binding signal [15]: 1.41 fold enrichment (6-mer frequency, TF over GST control)
binding signal [16]: 1.44 fold enrichment (6-mer frequency, TF over GST control)
binding signal [17]: 1.51 fold enrichment (6-mer frequency, TF over GST control)
binding signal [18]: 1.22 fold enrichment (6-mer frequency, TF over GST control)

From paper PMC7862700, “An all-to-all approach to the identification of sequence-specific readers for epigenetic DNA modifications on cytosine”
